The whole screen tested about 5,500 compounds, of which about 2,000 (36%) were called active. Not shown: some 18% with an inconclusive outcome. No stated cut-off is given here; in the data, active means normalized growth mostly below about 0.91 (no sharp cut-off); inconclusive means no clear call, values can overlap the other calls; inactive means mostly above about 0.92. The list shows a part of the results.
Test: chemical genetic growth profiling, strain panel (AID 1159580);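 further: tested at 20 µM; growth read once vehicle control cultures reached saturation at 30 °C; 1 = growth at the plate median or of vehicle wells; lower values mean less growth of the strain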
Settings: S. cerevisiae deletion strains, growth OD

Measured: normalized growth

Cn1nccc1-c1cc(Cl)cc(Cl)c1O
inactive: locus YAR019C, strain CDC15, hits give low values 0.955 | locus YBL105C, strain PKC1, hits give low values 0.959 | locus YBR135W, strain CKS1, hits give low values 0.963 | locus YBR136W, strain MEC1, hits give low values 0.959 | locus YBR160W, strain CDC28, hits give low values 0.969 | locus YDL017W, strain CDC7, hits give low values 0.962 | locus YDL028C, strain MPS1, hits give low values 0.964 | locus YDL101C, strain DUN1, hits give low values 0.964 | locus YDL108W, strain KIN28, hits give low values 0.967 | locus YDL132W, strain cdc53, hits give low values 0.966 | locus YDL214C, strain PRR2, hits give low values 0.799 | locus YDR052C, strain DBF4, hits give low values 0.971 | locus YDR054C, strain cdc34, hits give low values 0.969 | locus YDR226W, strain ADK1, hits give low values 0.981 | locus YDR477W, strain SNF1, hits give low values 0.731 | locus YER123W, strain YCK3, hits give low values 0.739 | locus YFL009W, strain cdc4, hits give low values 0.982 | locus YFL029C, strain CAK1, hits give low values 0.952 | locus YFR003C, strain YPI1, hits give low values 0.961 | locus YFR019W, strain FAB1, hits give low values 0.869 | locus YFR028C, strain CDC14, hits give low values 0.975 | locus YGR040W, strain KSS1, hits give low values 0.745 | locus YGR052W, strain FMP48, hits give low values 0.742 | locus YGR092W, strain DBF2, hits give low values 0.722 | locus YHR079C, strain IRE1, hits give low values 0.698 | locus YHR082C, strain KSP1, hits give low values 0.748 | locus YHR205W, strain SCH9, hits give low values 0.787 | locus YIL147C, strain SLN1, hits give low values 0.96 | locus YJL095W, strain BCK1, hits give low values 0.676 | locus YJL128C, strain PBS2, hits give low values 0.917 | locus YJL157C, strain FAR1, hits give low values 0.749 | locus YJR016C, strain ILV3, hits give low values 0.962 | locus YJR066W, strain TOR1 (second series), hits give low values 0.673 | locus YJR066W, strain TOR1, hits give low values 0.686 | locus YKL048C, strain ELM1, hits give low values 0.908 | locus YKL067W, strain YNK1, hits give low values 0.817 | locus YKL101W, strain HSL1, hits give low values 0.835 | locus YKL193C, strain SDS22, hits give low values 0.934 | locus YKL203C, strain TOR2, hits give low values 0.798 | locus YLR133W, strain CKI1, hits give low values 0.825 | locus YLR403W, strain SFP1, hits give low values 0.678 | locus YML070W, strain DAK1, hits give low values 0.719 | locus YMR001C, strain CDC5, hits give low values 0.947 | locus YMR205C, strain PFK2 (second series), hits give low values 0.795 | locus YMR277W, strain FCP1, hits give low values 0.934 | locus YNL006W, strain LST8, hits give low values 0.968 | locus YNL020C, strain ARK1, hits give low values 0.819 | locus YNL161W, strain CBK1, hits give low values 0.956 | locus YNL183C, strain NPR1, hits give low values 0.757 | locus YNL207W, strain RIO2, hits give low values 0.948 | locus YNL222W, strain SSU72, hits give low values 0.964 | locus YNL307C, strain MCK1 (second series), hits give low values 0.798 | locus YOL078W, strain AVO1, hits give low values 0.95 | locus YOL136C, strain PFK27, hits give low values 0.773 | locus YOR061W, strain CKA2, hits give low values 0.744 | locus YOR119C, strain RIO1, hits give low values 0.798 | locus YOR231W, strain MKK1, hits give low values 0.795 | locus YOR329C, strain SCD5, hits give low values 0.963 | locus YPL031C, strain PHO85, hits give low values 0.704 | locus YPL153C, strain RAD53, hits give low values 0.718 | locus YPL204W, strain HRR25, hits give low values 0.685 | locus YPL209C, strain IPL1, hits give low values 0.965 | locus YPR025C, strain CCL1, hits give low values 0.961 | locus YPR106W, strain ISR1, hits give low values 0.948 | locus YPR111W, strain DBF20, hits give low values 0.952 | strain NNK1, hits give low values 0.96 | strain TSCII, hits give low values 0.947
active: locus YER133W, strain GLC7, hits give low values 0.687 | locus YHR030C, strain SLT2, hits give low values 0.617 | locus YLR113W, strain HOG1, hits give low values 0.571 | locus YPL256C, strain CLN2, hits give low values 0.718

— PubChem BioAssay AID1159580 (chemical genetic matrix, 2015)
